Measurements: PubChem BioAssay (NCATS)
Records with an inconclusive call do not appear. Calls of active or inactive are those of the source. Calls follow the shape of the full dose curve. Numbered stars: 1 amine (or outer) side, 2 acyl side, 3 side chain; on linkers, the order of the positions; unused ones are H or OH. Bridge positions count the residues as written; N and C are the ends. Square brackets hold non-standard residues; d marks the D form. Peptide text beside a SMILES is read from it. I, II: the chains in the order shown. Actinocin(9to1) = Cc1c2oc3c(C)ccc(C(=O)[*:1])c3nc-2c(C(=O)[*:2])c(N)c1=O; NMeV = CN[C@H](C(=O)O)C(C)C; Sar = CNCC(=O)O

Molecular target: Estrogen receptor (Homo sapiens) (UniProt P03372)
Sequence (P03372 whole entry, looked up): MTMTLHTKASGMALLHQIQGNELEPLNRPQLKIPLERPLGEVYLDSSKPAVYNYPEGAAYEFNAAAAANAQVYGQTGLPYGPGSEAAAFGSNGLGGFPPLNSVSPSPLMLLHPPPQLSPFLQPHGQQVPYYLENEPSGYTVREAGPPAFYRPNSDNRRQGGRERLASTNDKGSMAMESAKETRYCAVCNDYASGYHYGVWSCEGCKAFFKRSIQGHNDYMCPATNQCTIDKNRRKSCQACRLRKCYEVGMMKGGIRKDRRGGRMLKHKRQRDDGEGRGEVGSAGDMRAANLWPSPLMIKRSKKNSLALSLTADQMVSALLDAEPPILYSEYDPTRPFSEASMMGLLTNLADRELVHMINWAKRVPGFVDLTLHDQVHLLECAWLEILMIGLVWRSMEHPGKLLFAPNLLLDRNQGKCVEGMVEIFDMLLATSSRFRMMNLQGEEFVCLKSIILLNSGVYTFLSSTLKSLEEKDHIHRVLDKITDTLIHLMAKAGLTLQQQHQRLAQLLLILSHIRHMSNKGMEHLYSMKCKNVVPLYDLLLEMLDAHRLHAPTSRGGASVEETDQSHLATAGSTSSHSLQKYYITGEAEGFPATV
Assay: qHTS assay for small molecule agonists of estrogen receptor alpha signaling (AID 588514); also: nearly all actives have a fitted effect of over 70% in size
Details: ER-alpha-UAS-bla HEK293, beta-lactamase ratio, 18 h, percent of full estradiol response, vehicle zero; series mostly up to 76.8 µM
Source text: NIH Chemical Genomics Center [NCGC]
U.S. Environmental Protection Agency [EPA]
National Institutes of Environmental Health Sciences [NIEHS]
National Toxicology Program [NTP]
Estrogen receptor alpha (ER-alpha) is an important member of nuclear hormone receptors. ER-alpha plays important role in breast cancer as well as in other women's health issues. The majority of breast cancers is estrogen receptor (ER) positive and depends on estrogen for growth. There is also growing concern for some of environmental chemicals which may contribute the increasing the incidence of breast cancer. Therefore, it is important to understand the effect of environmental chemicals in ER-alpha signaling pathway.
NCGC Assay Protocol Summary
Using a beta-lactamase reporter-gene under control of the ER response element, a cell-based assay [ER-alpha-UAS-bla GripTiteTM cell-Based Assay from Invitrogen] was used to measure ER-alpha signaling pathway in agonist mode. ER-alpha-UAS-bla-GripTite HEK 293 cells were used with assay medium containing 2% charcoal/dextran treated FBS, 0.1 mM NEAA and 1 mM sodium pyruvate. Cells were cultured in this assay medium overnight in the flasks before the assay. The assay was performed in clear bottom black Greiner 1536-well plates. 17-beta-estradiol was used as a positive control in the screen. Library compounds were measured for their ability to either stimulate the reporter gene activity. Compounds were screened in a titration series in 1536-well format. […] Data was normalized relative to 17-beta-estradiol control (20 nM, 100%), and DMSO only wells (basal, 0%). Concentration-response titration points for each compound were fitted to the Hill equation yielding concentrations of half-maximal stimulation (EC50) and maximal response (efficacy) values.
qHTS protocol for ER-alpha beta-lactamase assay in agonist mode
[Step] [Parameter] [Value] [Description]
1. Reagent; 6 uL; 5000 cells/well
2. Incubation; 37 C for 4 hrs
4. Controls (17-beta-estradiol); 23 nL
- Dose response, start 1uM, 1:3 dilutions with duplicates
- Two columns with 20 and 0.5 nM (final) concentration.
5. Incubation; 37 C for 18 hrs
6. Detection reagent; 1 uL of CCF4-dye
7. Incubation; RT for 2 hrs
8. Detection; Fluorescence; Envision plate reader or Acumen plate reader

Structure (SMILES) | outcome
C=CCc1ccc(O)c(OC)c1 | inactive
CC(O)C(=O)O (stereo not given) | inactive
Oc1c(Cl)cc(Cl)cc1Sc1cc(Cl)cc(Cl)c1O | inactive
Nc1ccc(C(=O)O)cc1 | inactive
C[C@H]1C[C@H]2[C@@H]3CCC4=CC(=O)C=C[C@]4(C)[C@@]3(Cl)[C@@H](O)C[C@]2(C)[C@@]1(O)C(=O)CO | inactive
COC1=CC(=O)C[C@@H](C)[C@]12Oc1c(Cl)c(OC)cc(OC)c1C2=O | inactive
Cc1c2oc3c(C)ccc(C(=O)N[C@@H]4C(=O)N[C@H](C(C)C)C(=O)N5CCC[C@H]5C(=O)N(C)CC(=O)N(C)[C@@H](C(C)C)C(=O)O[C@@H]4C)c3nc-2c(C(=O)N[C@@H]2C(=O)N[C@H](C(C)C)C(=O)N3CCC[C@H]3C(=O)N(C)CC(=O)N(C)[C@@H](C(C)C)C(=O)O[C@@H]2C)c(N)c1=O (I: T[dV]P[Sar][NMeV] / II: T[dV]P[Sar][NMeV]; ester I:1-I:C, II:1-II:C; linker I:N-II:N via Actinocin(9to1)) | inactive
Cc1cc(=O)n(-c2ccccc2)n1C | inactive
O=C(O)CCCCC(=O)O | inactive
CN(C)/N=N/c1nc[nH]c1C(N)=O | inactive
C=C(CC)C(=O)c1ccc(OCC(=O)O)c(Cl)c1Cl | inactive
COc1cccc2c1C(=O)c1c(O)c3c(c(O)c1C2=O)C[C@@](O)(C(=O)CO)C[C@@H]3O[C@H]1C[C@H](N)[C@H](O)[C@H](C)O1 | inactive
O=c1ccc2ccccc2o1 | inactive
CC(C)(C)CC(C)(C)c1ccc(OCCOCC[N+](C)(C)Cc2ccccc2)cc1 | inactive
CC(=O)O[C@]1(C(C)=O)CC[C@H]2[C@@H]3C[C@H](C)C4=CC(=O)CC[C@]4(C)[C@H]3CC[C@@]21C | inactive
